Bioassay records from PubChem.
The entries come from a sample that favours hits as a whole.
NS1 inh = inhibitors of influenza NS1 protein function | Potency, µM (series often up to 46.1 µM) | 270,000 tested, 0.4% active | AID 2326; further: actives are rising curves; nearly all actives have a fitted effect of over 50% in size
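Growth recovery, yeast-based: influenza A NS1 expressed in S. cerevisiae causes slow growth, and suppressors are detected by OD600. The parent strain without NS1 is used as positive control.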
SARS PLP yeast = blocks SARS-CoV papain-like protease in a yeast assay; S. cerevisiae expressing SARS-CoV PLpro, growth rescue; Potency, µM (highest dose often 32.9 µM), usual class: activators; 330,000 tested, 0.19% active; AID 485353; further: nearly all actives have a fitted effect of over 55% in size
TbPYK inhibitor = inhibitors of Trypanosoma brucei pyruvate kinase. TbPYK enzyme, Kinase-Glo Plus ATP luminescence, 45 min. Potency, µM (doses to about 76.8 µM), usual class: inhibitors. 410,000 tested, 0.12% active. Q57TT1; active means well fitted curve in the direction sought with a large enough effect; inconclusive means small, poorly fitted or top-dose-only effect, or another doubt; inactive means no such curve, though single readings can be large; an effect the other way counts as inactive or inconclusive; further: nearly all actives have a fitted effect of over 50% in size
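TbPYK + substrate in 50 mM TEA pH 7.2, 100 mM KCl, 10 mM MgCl2, 0.05% BSA, 0.01% Tween-20; cpd pinned; ADP 130 uM final; 45 min RT; Kinase-Glo Plus 10 min; luminescence endpoint.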
Shiga toxin inh = blocks Shiga toxin action in Vero cells; 290,000 tested, 9.2% active; AID 2315; inhibition, % at 38.7 µM; Vero cells, Shiga toxin protein synthesis inhibition reporter; in the data active means inhibition mostly above about 28%, no sharp cut-off; inactive means mostly below about 43%
LmPK inh = inhibitors of Leishmania mexicana pyruvate kinase. purified LmPK, Kinase-Glo ATP luminescence, 1 h. Potency, µM (titrated, usually from 57.5 µM), usual class: inhibitors. 290,000 tested, 0.37% active. AID 1721; active means well fitted curve in the direction sought with a large enough effect; inconclusive means small, poorly fitted or top-dose-only effect, or another doubt; inactive means no such curve, though single readings can be large; an effect the other way counts as inactive or inconclusive
Target sequence (Q27686 whole entry, looked up): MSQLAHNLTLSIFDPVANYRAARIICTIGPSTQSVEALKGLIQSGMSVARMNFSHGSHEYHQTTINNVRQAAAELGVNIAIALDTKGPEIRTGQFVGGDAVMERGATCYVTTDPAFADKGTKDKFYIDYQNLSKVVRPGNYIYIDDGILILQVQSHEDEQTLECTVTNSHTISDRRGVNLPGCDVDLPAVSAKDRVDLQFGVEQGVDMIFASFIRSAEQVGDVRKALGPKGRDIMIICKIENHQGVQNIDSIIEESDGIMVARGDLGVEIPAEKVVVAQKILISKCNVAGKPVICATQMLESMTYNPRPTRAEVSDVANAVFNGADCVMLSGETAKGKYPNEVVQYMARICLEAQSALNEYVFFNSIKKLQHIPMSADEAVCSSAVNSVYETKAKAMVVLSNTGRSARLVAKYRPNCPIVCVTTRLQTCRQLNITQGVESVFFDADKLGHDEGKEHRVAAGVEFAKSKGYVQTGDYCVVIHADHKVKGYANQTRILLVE
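Purified LmPK (0.1 nM) converted ADP (0.1 mM) to ATP with PEP (0.5 mM) in imidazole buffer pH 7.2 with KCl and MgCl2, 1 h at room temperature. ATP was read by Kinase-Glo luminescence; data normalized to uninhibited and no-enzyme controls.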
Cycloheximide cs = affects cycloheximide protein synthesis inhibition readout, counter-screen | cell reporter, cycloheximide protein synthesis inhibition counterscreen | max response, % | 300,000 tested, 12% active | AID 2314; in the data active means max response mostly above about 13%, no sharp cut-off; inactive means mostly below about 14%; further: read at 38.3 µM for the half of the compounds with a filed dose
A number is an active result; 0 = inactive; ? = inconclusive; - = not tested or not shown; + = active, no number. Unless noted, the call rests on the fitted dose curve.

SMILES	NS1 inh	SARS PLP yeast	TbPYK inhibitor	Shiga toxin inh	LmPK inh	Cycloheximide cs
Cc1cccc(C(=O)NC(=S)Nc2ccc(N3CCOCC3)cc2)c1	0	0	0	0	0	0
COc1cccc(/C=C/c2n[nH]c(=O)c(C#N)c2C)c1	0	0	0	0	0	0
CC1=NN(c2ccccc2)C(=O)/C1=C/C=C/c1ccc(N(C)C)cc1	-	0	?	0	14µM	0
O=C(CSc1nc2c([nH]c3ccccc32)c(=O)n1-c1ccc(F)cc1)NCc1ccccc1	-	-	0	-	-	-
S=c1[nH]c2ncccc2o1	0	0	0	0	0	0
CCOc1ccc(C(=O)Nc2nc3ccccc3[nH]2)cc1OCC	-	0	0	105	0	51
CCOC(=O)[C@H]1[C@H]2COc3ccc(Br)cc3[C@@H]2N2C(=O)CN(CC3CCCO3)C(=O)[C@@]12C (some centres undefined)	-	?	0	-	-	-
O=C(O)[C@H](Cc1ccccc1)NC(=O)N1CCN(c2ccccc2)CC1	0	0	0	0	0	0
COc1cccc2cc(CC(=O)c3ccc(C)cc3C)c(=O)oc12	0	0	0	73	0	55
CC/C(=N\NC(=O)c1ccoc1C)c1ccc(C)o1	0	0	0	149	0	82
CCCCNC(=O)Nc1nc2ccccc2s1	-	0	0	70.6	0	0
Cc1cccc(NC(=S)NCc2ccc(F)cc2)c1	0	0	0	0	0	0
COc1ccccc1N(C)c1cc2c(c3c1ccn3C)C1CCC2O1 (centres undefined)	-	-	0	-	-	-
CCOc1ccc(-n2nc3cc(C)c(N)cc3n2)cc1	0	0	0	48	0	32
Cc1cc(C(=O)Nc2ccc(C)c(S(=O)(=O)N3CCOCC3)c2)c(C)o1	-	0	0	0	0	0
CCCOc1ccc(C(=O)Nc2nc(C)c(Cc3ccc4c(c3)OCO4)s2)cc1	0	0	0	72	0	24
O=C(NC(=S)Nc1ccc(F)cc1)c1ccc2c(c1)OCCO2	0	0	0	101	0	70
COc1cc2ccccc2cc1C(=O)NCC(c1cccs1)N(C)C (centres undefined)	-	0	0	87	0	37
COc1ccc(-c2nc(NC(=O)CSc3nnc(C)s3)ns2)cc1	0	0	0	33	0	34
NS(=O)(=O)c1ccc(NC(=O)CSc2ccc3ccccc3n2)cc1	0	0	0	0	0	0
CCOc1ccc(/C(O)=C2/C(=O)C(=O)N(CCOCCO)C2c2ccccn2)cc1 (centres undefined)	0	?	0	57	0	39
O=C(N/N=C/C1CC=CCC1)c1ccccc1O (centres undefined)	0	0	0	39	0	29
Cc1cc(C)cc(OCc2nc3ncc(Br)cc3[nH]2)c1	-	-	0	-	-	-
O=C(CCC(=O)c1ccccc1)NCc1ccccc1	0	0	0	0	0	0
CSCC[C@H](NC(=O)[C@@H]1Cc2ccccc2CN1)C(=O)Nc1cccc(C)c1	0	0	0	0	0	0
SMILES	NS1 inh	SARS PLP yeast	TbPYK inhibitor	Shiga toxin inh	LmPK inh	Cycloheximide cs
CCOc1ccccc1CNC(=O)CCC(=O)N1CCSc2ccccc21	-	-	0	-	-	-
CCN(CC)S(=O)(=O)c1cccc(NC(=O)c2cc3ccccc3o2)c1	0	0	0	55	0	0
Oc1c(Cl)cc(Cl)cc1C=Nc1ccc2c(c1)OCCO2	0	0	0	117	0	68
COc1cc(/C=N/Nc2ccc(Cl)c(C(=O)O)c2)ccc1OC(=O)c1ccc(F)cc1	0	0	0	0	0	0
COc1ccc(-c2nc(-c3ccc(O)cc3O)cs2)cc1OC	0	0	0	55	0	30
O=C(c1cccc(N2C(=O)C3C4C=CC(C4)C3C2=O)c1)N1CCCc2ccccc21 (centres undefined)	-	0	0	0	0	0
C/C(=N\Nc1cc(C)nc(-c2ccccc2O)n1)c1ccccc1	0	0	0	0	0	30.6
O=C(NCCc1ccccc1)c1cccc2c(-c3cccnc3)coc12	-	-	0	-	-	-
COC(=O)C(C)n1cnc2c(nnn2-c2ccccc2)c1=O (centres undefined)	0	0	0	0	0	0
COCc1cc(/C=N\NC(=O)COc2ccccc2)ccc1OC	0	0	0	0	0	0
C[n+]1c(/C=C/c2ccc3c(c2)OCO3)ccc2ccccc21	-	0	0	95	0	51
O=C(NCC(=O)N1CCCC1)c1cccs1	0	0	0	26	0	17
CCC(=O)N(C)CCc1cc2c(c(OC)c1/C=N/NC(=O)[C@H]1C[C@@H]1c1ccccc1)OCO2	0	0	0	0	0	0
